Assay outcomes deposited in PubChem BioAssay by several laboratories.
Compounds with a hit are over-represented: about 1.5% of the library has one in this group of screens.
DUSP3 inh – DUSP3 (human) phosphatase inhibition | P51452 | AID 1654 | recombinant VHR phosphatase, pNPP absorbance | actives 0.52% (n = 290,000) | inhibition, % at 13.3 µM; in the data active = inhibition above about 50%
Target sequence (P51452 whole entry, looked up): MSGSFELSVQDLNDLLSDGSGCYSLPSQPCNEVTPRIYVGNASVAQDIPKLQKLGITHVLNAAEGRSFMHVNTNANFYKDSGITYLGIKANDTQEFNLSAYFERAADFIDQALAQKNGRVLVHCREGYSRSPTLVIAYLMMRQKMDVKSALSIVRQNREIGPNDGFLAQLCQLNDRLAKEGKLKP
CCHF vOTU inh-1 – CCHFV vOTU protease inhibition; Pep-AMC fluorescence; inhibition, % at 11.5 µM; actives 0.55% (n = 370,000); AID 651958; also: 0% = vehicle wells with enzyme and 100% = no enzyme wells
RN4220 kill – S. aureus RN4220 growth inhibition; AID 1259311; actives 0.33% (n = 330,000); inhibition, % (no concentration beside the values); OD600, 16 h; in the data active = inhibition above about 85%;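 also: plate controls were untreated cells for no effect and reference antibiotic for full effect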
Sa ugtP lethal – growth inhibition of S. aureus ugtP deletion strain; S. aureus RN4220 ugtP deletion, OD600 growth, 16 h; growth inhibition, % (no concentration beside the values); AID 1259309; actives 0.54% (n = 330,000); in the data active = growth inhibition above about 68%;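 also: plate controls were untreated wells for no effect and antibiotic for full effect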
PriA SSB inh – blocks PriA binding to SSB C-terminal tail; inhibition, % at 33 µM; AlphaScreen SSBct-PriA binding, biotinylated peptide; actives 0.6% (n = 430,000); AID 1272365; in the data active = inhibition mostly above about 37%, no sharp cut-off; inactive = mostly below about 20%;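 also: plate controls were negative control peptide for no effect and reference peptide for full effect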
CCHF vOTU inh-2 – confirmation of CCHF virus vOTU protease inhibitors | Recombinant CCHFV vOTU, Pep-AMC fluorescence | inhibition, % at 11.5 µM | shares compounds with CCHF vOTU inh-1 | actives 17% (n = 1,900)
* marks the source's active call; other numbers are inactive results; / = no result given. Rule as the data show it, unless noted: active = inhibition above about 30%; inactive = the rest.

SMILES | DUSP3 inh | CCHF vOTU inh-1 | RN4220 kill | Sa ugtP lethal | PriA SSB inh | CCHF vOTU inh-2
Nc1cc(S(=O)(=O)O)cc([N+](=O)[O-])c1O | 30 | 31* | 6 | -7 | 8 | 9
COc1ccc(-c2noc(Cn3cnc4c(nnn4Cc4ccc(Cl)cc4)c3=O)n2)cc1 | / | / | / | / | -10 | /
COc1ccccc1CCn1cnc(-c2ccccc2)c1CC(C)C | / | 45* | / | / | / | 18
O=c1cc(NCc2ccco2)[nH]c(=O)n1-c1ccc(Cl)cc1 | / | / | / | / | -13 | /
CCOc1cccc2cc(-c3csc(NC(=O)c4cccc(N5C(=O)CCC5=O)c4)n3)oc12 | / | / | / | / | 18 | /
Cc1ccc(N2CC(C(=O)N3CCC(c4nn(C)c(=O)n4C4CC4)CC3)CC2=O)cc1C (stereo not given) | / | / | / | / | -14 | /
Cc1cc(C(F)(F)F)nc(SCc2ccc(C(=O)O)o2)n1 | 25 | 41* | 5 | -6 | -24 | -10
CC(=O)N1CCN(c2ccc(N)cc2)CC1 | / | 38* | 3 | 1 | 3 | -15
CC(C)Oc1ccc(C(=O)N2CC(n3ccnn3)C2)cc1 | / | / | / | / | -10 | /
COC(=O)CCC(=O)OC1(C)C(=O)C2=CN(C(CO)CO)C(c3ccc(OC)cc3)=CC2=C(Br)C1=O (stereo not given) | 4 | 31* | / | / | / | 18
O=C(Nc1ncc([N+](=O)[O-])s1)C1CCN(S(=O)(=O)c2cnc[nH]2)CC1 | -7 | 31* | 2 | 3 | 3 | -1
O=C(O)c1ccc(Cl)c(S(=O)(=O)NCc2ccco2)c1 | -12 | 0 | 17 | 5 | -13 | /
Cc1cc(C(=O)Nc2ccccc2S(C)(=O)=O)nn1C | / | / | / | / | -3 | /
CCCCCCCCN1C(=O)[C@@H](CC(=O)N2CCN(C(=O)OCC)CC2)C[C@@]2(C(=O)OC)C1=C[C@H](C(C)C)O[C@@H]2C1CC1 | / | 33* | / | / | / | 17
CC(C)CC(=O)NC(=S)Nc1ccccc1N1CCCC1 | -6 | 31* | 9 | 79 | -5 | 12
COC(=O)[C@]12C[C@H](CC(=O)NCCCCc3ccccc3)C(=O)N(CCC3=CCCCC3)C1=C[C@H](C(C)C)O[C@@H]2C1CC1 | / | 37* | / | / | / | 2
COCCN=c1scc(-c2cc(OC)ccc2OC)n1/N=C/c1c[nH]c2ccccc12 | 0 | -3 | / | / | / | /
CCCCCCOC(=O)Cc1c(C)nc(N)[nH]c1=O | -8 | 11 | 3 | 3 | -4 | /
Cn1nc(C(=O)Nc2nc(-c3ccccn3)cs2)ccc1=O | / | / | / | / | 42 | /
CCNC1=C(Cl)C(=O)c2ccccc2C1=O | -2 | 53* | 71 | 80 | 21 | 48*
COc1ccc(Cc2nc(-c3cccs3)no2)cc1OC | 17 | 31* | 7 | -3 | -26 | -11
Cc1ccccc1-c1nc(CS(=O)(=O)CC(=O)NCCc2ccccc2)c(C)o1 | -64 | 39* | -2 | 1 | -4 | -5
CCCCCCCCCCCCCCCC[n+]1ccccc1 | / | 38* | 100* | 100* | -2 | 37*
O=[N+]([O-])c1c(NCCCO)cc(SCc2ccco2)c2nonc12 | -2 | 48* | 13 | -1 | -8 | 1
Nc1nc(-c2ccccc2)nc2sc3c(c12)CCCC3 | 1 | 30* | -8 | 4 | -18 | -17
SMILES | DUSP3 inh | CCHF vOTU inh-1 | RN4220 kill | Sa ugtP lethal | PriA SSB inh | CCHF vOTU inh-2
CCc1cc2c(=O)nc3n(c2s1)Cc1ccccc1C3=C(O)c1cccc([N+](=O)[O-])c1 | / | / | / | / | 6 | /
Cc1c(C#N)c(O)[nH]c(=O)c1N=Nc1ccc(Cl)c(C(=O)O)c1 | / | 31* | 5 | 18 | -2 | -3
CC1=C(N2CC2)C(=O)C(CO)=C(N2CC2)C1=O | / | 35* | / | / | -20 | 5
CN1CCC(OC(=O)c2cc3ccccc3oc2=O)CC1 | / | / | / | / | -17 | /
Nn1cnnc1N/N=C/c1ccc(Cl)cc1Cl | -13 | 102* | / | / | / | -17
COc1cc(/C=N\NC(=O)c2ccccc2O)cc(Br)c1O | / | / | / | / | 15 | /
CCC(=O)N(C1=C(NC(C)C)C(=O)c2ccccc2C1=O)C(C)C | 4 | 47* | 30 | 8 | 9 | 31*
Cc1ccc(C)c(-c2nnc(NC(=O)C3COc4ccccc4O3)o2)c1 (stereo not given) | / | / | / | / | -17 | /
CCOc1cc2c3c(c1)C1(OCCO1)C(=O)N3C(C)(C)CC2C (stereo not given) | -12 | 5 | 2 | 2 | 0 | /
CC1=C(C(=O)N(C(C)C)C(C)C)CC(CC(=O)NCCCCc2ccccc2)C(=O)N1Cc1ccc(C(C)(C)C)cc1 (stereo not given) | / | 35* | / | / | / | 16
CC(=O)OC(COc1ccc(N(C)C(C)=O)cc1)Cn1c2ccccc2c2ccccc21 (stereo not given) | / | / | / | / | 7 | /
CCOC(=O)c1cc2sc(C)cc2n1CC(=O)NCc1ccc(F)cc1 | 3 | 30* | 1 | 1 | -2 | -17
CCOP(=O)(OCC)C(Nc1cccc(C(F)(F)F)c1)c1ccc(C)cc1 (stereo not given) | -4 | 30* | 6 | -9 | -30 | 11
CC(C)OCCCn1c(N)c(S(=O)(=O)c2cccs2)c2nc3ccccc3nc21 | / | / | / | / | -6 | /
